Hits are enriched below; roughly 7.1% of the tested compounds scored in any of these assays.
ATXN2 expr inh – ATXN2 expression inhibition. HEK-293 ATXN2-luciferase reporter, luminescence, 24 h. Potency, µM (highest dose often 57 µM), without a hit: top-dose activity change, negative = inhibition, actives largely listed as inhibitors. 360,000 compounds, 0.72% hits; also: potency is read from the fitted curve at half-maximal effect; % is scaled to controls: 0 for no effect and ±100 for the full control effect; nearly all actives have a fitted effect of over 55% in size
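ATXN2-luciferase reporter cells (luciferase flanked by upstream and downstream ATXN2 gene portions) were treated 24 h at 37 °C with compounds at up to 57 uM. SteadyGlo luminescence gave expression; GF-AFC fluorescence gave viability.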
MCF10A rerep – DNA re-replication induction in MCF 10a cells; MCF 10A DNA re-replication, Hoechst nuclear intensity, 48 h; Potency, µM (highest dose often 46.1 µM), inactives show top-dose activity, positive = re-replication, usual class: activators; 350,000 compounds, 2.9% hits; AID 624296; also: potency is read from the fitted curve at half-maximal effect; % of control where 0% means no effect; nearly all actives have a fitted effect of over 50% in size
S2 tox – reduces viability in counter-screen for ATXN expression inhibitors | S2 cells (HEK-293 line with an ATXN2-luciferase reporter) viability, CellTiter-Fluor protease fluorescence, 24 h | Potency, µM (series often up to 56.7 µM), usual class: cytotoxic | 400,000 compounds, 0.49% hits; also: potency is read from the fitted curve at half-maximal effect; nearly all actives have a fitted effect of over 40% in size
SW480 rerep – DNA re-replication induction in SW480 cells | SW480 DNA re-replication, Hoechst DNA content imaging, 48 h | Potency, µM (series often up to 46.1 µM), for the others: top-dose re-replication activation, most hits filed as activators | 340,000 compounds, 1.8% hits | AID 624297; also: potency is read from the fitted curve at half-maximal effect; % of control where 0% means no effect; nearly all actives have a fitted effect of over 55% in size
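Per well, 250 cells were exposed to pinned compound for 48 hr. Nuclear DNA was visualised with Hoechst (40 min, 37 C) and total object intensity recorded by fluorescence scanning.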
PINK1 modulator – changes PINK1 expression; 410,000 compounds, 0.2% hits; Potency, µM (highest dose often 76.6 µM), for inactives: at the highest dose activation (PINK1 increase), actives largely listed as activators; PINK1 immunofluorescence, high-content cytometry, 24 h; active = well fitted activation curve with a large enough effect; inconclusive = small, poorly fitted or top-dose-only effect; cell line not stated here; also: potency is read from the fitted curve at half-maximal effect; % of control where 0% means no effect; nearly all actives have a fitted effect of over 65% in size
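Readout is PINK1 immunofluorescence, quantified alongside mitochondrial, cell and nuclear markers by laser-scanning microplate cytometry. Cells from a stable line were exposed to compound titrations (5 concentrations) for 24 hours, with CCCP controls.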
IL-1B inflam inh – blocks inflammasome-driven IL-1 beta release. THP-1 LPS/ATP IL-1B secretion, AlphaLISA, 16 h; active compounds read low. activity change, % at 57.5 µM. 360,000 compounds, 4.7% hits; in the data active = activity change below about -50%; inconclusive = mostly about -30% to -49%; also: % is scaled to controls: 0 for no effect and ±100 for the full control effect
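Secreted IL-1B measured by AlphaLISA bead assay after 16 h compound exposure of THP-1 cells; compounds (final up to 57.5 uM) added 1 h before LPS (250 ng/mL) and ATP (1.25 mM) stimulation; lower signal means less secretion.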
Active calls of the source: *; i = inactive; u = inconclusive; x = no result shown; ! = not confirmed by another sample; [ ] = remark or other dose. Unless noted, calls follow the shape of the dose curve; as a rule, active = well fitted curve in the direction sought with a large enough effect; inconclusive = small, poorly fitted or top-dose-only effect, or another doubt; inactive = no such curve, though single readings can be large; an effect the other way counts as inactive or inconclusive.

SMILES | ATXN2 expr inh | MCF10A rerep | S2 tox | SW480 rerep | PINK1 modulator | IL-1B inflam inh
CC1CCN(c2ccccc2NC(=S)NC(=O)c2cccs2)CC1 | 17% | 10µM* | i | -2%[9.22 µM] | 3% | 48
Cc1sc2nc(C3CC3)nc(N3CCN(C(=O)c4ccc(Cl)cc4)CC3)c2c1C | -31% | u | i | 7% | 2% | -6
O=c1cc(-c2ccccc2)nc2cc(-c3ccc(Br)cc3)[nH]n12 | 7% | 3.3µM* | i | -2% | 0% | 10
O=C(c1cc(-c2ccncc2)nc2ccc(Br)cc12)N1CCN(Cc2ccc3c(c2)OCO3)CC1 | -25% | u | u | -1% | -2% | -63*
Cc1ccc(NC(=S)NCc2cccn2C)cc1 | 1% | 26% | i | 21µM* | 3%[38.3 µM] | -14
O=C(Cc1ccccc1)Nc1ccc(C(=O)NCC2COc3ccccc3O2)cc1 (configuration not stated) | 17% | -15% | i | 0% | 11% | -27
COc1ccc(CNC(=O)Cn2ncc3c4ccccc4n(Cc4cccc(Cl)c4)c3c2=O)cc1 | 4% | x | i | x | -1% | x
COc1cccc(C=Nc2cc(C(C)C)c(O)cc2C)c1O | -27% | u | i | u | -2% | u
CCn1c(CN2CCC(C)CC2)nc2cc(NC(=O)COc3ccc([N+](=O)[O-])cc3)ccc21 | -13% | x | i | x | 1% | x
CC12CCC3c4ccc(OCC(=O)O)cc4CCC3C1CCC2=O (configuration not stated) | 0% | 9% | i | -5% | 0% | 16
CCOC(=O)c1nc(C)nc(Sc2n[nH]c(-c3cc(C(F)(F)F)cc(C(F)(F)F)c3)n2)c1C | -38% | 16µM* | u | -20% | u | -2
CCc1cccc(C)c1NC(=O)CCn1c(=O)c2cccn2c2ccccc21 | x | x | x | x | -1% | x
Nc1nnnn1-c1ccccc1 | -6% | x | i | x | x | x
Cc1ccc(Cn2c(=O)c3cccnc3n(Cc3ccc(F)cc3)c2=O)cc1 | -8% | x | i | x | 2% | x
OC(COc1ccc(Cl)cc1)CN1CCN(c2ccccc2)CC1 (configuration not stated) | -17% | -8% | i | -9% | 11% | 0
CC(C)(C)C(=O)Cn1c(=O)n(-c2ccccc2)c(=O)c2c3c(sc21)CCC3 | -2% | x | u | x | 5% | x
NC(=O)NS(=O)(=O)c1ccc(Cl)cc1 | 8% | x | i | x | x | x
Cc1cc(C2=NNC(=NC3CCCCC3)SC2)c(C)n1-c1c(C)n(C)n(-c2ccccc2)c1=O | x | 14% | u | 11% | 0% | -4
CC(=O)c1sc(N/N=C2\CC3CCC2(C)C3(C)C)nc1C (configuration not stated) | -22% | 21µM* | i | -74% | 14% | 9
COc1ccc2c(c1)OC(C)CN(CCNC(=O)c1ccc(-n3cccn3)cc1)C2 (configuration not stated) | x | x | i | x | -1% | x
Cc1ccc(-c2ccnc(-n3ncc(C(=O)NC[C@@H]4CCCN5CCCC[C@H]45)c3C3CC3)n2)o1 | x | x | i | x | -1% | x
COC(=O)c1ccc(NC(=O)COc2ccc(N(C)S(=O)(=O)c3ccc(C)cc3)cc2)cc1 | -16% | 18µM* | i | -5% | 1% | 7
Cc1cc(C)c2c(c1)/C(=N/NC(=O)c1ccc(O)cc1)CCC2 | -7% | 12% | i | -4% | 2% | u
COCCCn1c(O)c(/C=C2\N=C(C#N)C(=Nc3ccc(C)cc3)O2)sc1=S | u | 9% | 35µM* | u | u | -82*
CN(C)S(=O)(=O)N1CCC(N2CCN(Cc3ccc(F)cc3)C(=O)C2=O)CC1 | 3% | x | i | x | 2% | x
SMILES | ATXN2 expr inh | MCF10A rerep | S2 tox | SW480 rerep | PINK1 modulator | IL-1B inflam inh
COc1ccc(-c2nc3ccc(C)cn3c2Cc2ccsc2)cc1OC | -21% | x | u | x | u | -17
Cc1cccc(Nc2nc(NCc3ccco3)c3ccccc3n2)c1 | 25µM* | u | x | u | -2% | -98*
CCCCOc1ccc(CSC(=N)N)cc1Cl | 25µM* | u | u | u | -2% | -101*
COc1ccccc1NC(=O)c1cnc(SCC(=O)N2CCOCC2)n(C)c1=O | 13% | x | i | x | 0% | x
O=C(Nc1cc(-c2nc3ncccc3o2)ccc1Cl)c1cccs1 | 5% | u | i | 0% | 3% | i
CCCCOc1ccc(C(=O)CCN2CCCCC2)cc1 | u | 16µM* | i | 10µM*! | 3% | -20
CN(CCOc1ccc(Cl)cc1)CC(=O)Nc1ccc(OC(F)F)cc1 | -22% | 24% | i | u | 0% | -5
Cc1nc([N+](=O)[O-])c(Br)n1Cc1ccc(Cl)c(Cl)c1 | x | 21µM* | 20µM* | u | -2% | -60*
CCc1ccc(C(=O)c2cn(CC(=O)NCc3ccc(C)cc3)c3nc(C)ccc3c2=O)cc1 | -12% | x | i | x | 4% | x
COc1cccc(NC(=O)C(C)(C)C)c1 | 10% | -7% | i | -6% | 2% | 27
CC(C)CC(=O)NC(NC(=S)Nc1sc2c(c1C#N)CCCC2)C(Cl)(Cl)Cl (configuration not stated) | u | 16µM* | i | 2% | u | 24
COc1ccc2c(c1)CC/C(=C/c1ccccn1)C2=O | 5% | u | i | u | -3% | u
COc1ccc(OC)c(-c2cc(Cl)c3c(c2)CC(CNC(=O)c2cnn4cccnc24)O3)c1 (configuration not stated) | x | x | i | x | 0% | x
COc1ccc(-c2[nH]ncc2CN2CCC(O)(c3ccc(Cl)cc3)CC2)cc1 | -38% | 2% | i | -4% | 3% | -59*
COCCNC(=S)N(Cc1cccs1)Cc1cc2cccc(C)c2[nH]c1=O | -12% | 15% | i | -2% | -1% | -56*
Cc1cccn2c(=O)c(C=O)c(Sc3ncccn3)nc12 | 20% | u | i | 12% | 1% | -65*
FC(F)(F)c1cccc(Nc2cc(-c3ccccc3)nc3ncnn23)c1 | x | -2% | i | -2% | 7% | -5
COc1ccc(CN2CCN(Cc3ccc(C)cc3)CC2)c(OC)c1 | -14% | u | i | 0% | 1% | 4
CC(C)COC(=O)N1CCCC1C(=O)O (configuration not stated) | -4% | 6.5µM* | i | 0.73µM* | -4%[38.3 µM] | 0
CC(=O)Nc1nc(-c2ccc([N+](=O)[O-])cc2)cs1 | x | 0% | i | -42% | 0% | -13

Screens (PubChem BioAssay)
